# Source: PubChem BioAssay (several laboratories)
# WT yeast gro inh – growth inhibition of WT yeast, mitochondrial fusion screen. mitochondrial fusion phenotypic screen, WT strain. inhibition, % at 10 µM. 190,000 tested, 2.1% active; in the data active = inhibition above about 58%; tested in S. cerevisiae
# PERK inh – human PERK inhibition, primary cell-based screen. inhibition, % at 5.6 µM. CHO PERK-DD fusion, SEAP luminescence translation reporter. 220,000 tested, 0.17% active. Q9NZJ5;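 active = inhibition above the mean inhibition of all tested compounds plus 3 SD, set separately per screening campaign, cut at about 2.9% in these data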;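 note: PERK kinase domain activated by AP20187 dimerizer at 100 nM; 0% = DMSO with dimerizer and 100% = rapamycin at 8.4 µM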
# Target sequence (Q9NZJ5 whole entry, looked up, the tested form may be a part): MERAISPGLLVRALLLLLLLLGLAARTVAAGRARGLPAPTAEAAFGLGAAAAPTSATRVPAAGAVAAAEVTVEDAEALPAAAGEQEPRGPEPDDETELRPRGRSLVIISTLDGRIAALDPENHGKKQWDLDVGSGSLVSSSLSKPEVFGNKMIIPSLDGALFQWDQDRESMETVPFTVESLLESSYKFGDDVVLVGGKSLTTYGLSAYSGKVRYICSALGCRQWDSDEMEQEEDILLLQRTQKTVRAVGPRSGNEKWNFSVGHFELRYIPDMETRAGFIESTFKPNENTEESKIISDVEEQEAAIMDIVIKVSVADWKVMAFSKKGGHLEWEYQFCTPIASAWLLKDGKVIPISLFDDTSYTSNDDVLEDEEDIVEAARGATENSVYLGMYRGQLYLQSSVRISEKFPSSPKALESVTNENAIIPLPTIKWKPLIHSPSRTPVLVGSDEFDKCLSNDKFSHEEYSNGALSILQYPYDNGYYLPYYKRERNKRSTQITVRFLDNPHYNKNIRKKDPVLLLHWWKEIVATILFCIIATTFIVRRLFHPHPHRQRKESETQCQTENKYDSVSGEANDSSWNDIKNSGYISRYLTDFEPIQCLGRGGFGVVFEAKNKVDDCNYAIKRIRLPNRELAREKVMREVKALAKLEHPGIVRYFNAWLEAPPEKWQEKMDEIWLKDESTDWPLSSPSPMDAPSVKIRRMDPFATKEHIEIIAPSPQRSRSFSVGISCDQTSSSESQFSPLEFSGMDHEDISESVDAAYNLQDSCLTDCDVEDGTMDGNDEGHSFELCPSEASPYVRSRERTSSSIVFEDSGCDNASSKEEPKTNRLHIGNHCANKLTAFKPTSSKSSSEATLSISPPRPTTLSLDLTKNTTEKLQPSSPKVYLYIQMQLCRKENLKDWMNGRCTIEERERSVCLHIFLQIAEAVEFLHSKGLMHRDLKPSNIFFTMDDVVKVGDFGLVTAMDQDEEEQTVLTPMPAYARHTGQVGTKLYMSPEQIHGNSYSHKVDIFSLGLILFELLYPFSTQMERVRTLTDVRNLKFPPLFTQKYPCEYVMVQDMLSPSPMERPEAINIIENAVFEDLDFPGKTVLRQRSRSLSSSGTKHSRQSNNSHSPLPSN
# Arbovirus inh – antivirals against arbovirus infection; 200,000 tested, 0.37% active; inhibition, % at 10 µM; AID 1251; arbovirus infection cell-based antiviral screen; in the data active = inhibition above about 30%
# ROMK mod – modulates human ROMK potassium channel activity; B-score at 10 µM; AID 1918; 130,000 tested, 2% active; Tet-inducible ROMK, thallium flux fluorescence; actives lie on both sides;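 active = signal ratio slope over the read window, or its plate-corrected B-score, at least 3 SD from the plate mean, either direction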;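 note: B-score of the F/F0 ratio slope over 7 to 12 s after thallium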
# ROMK hit retest – human ROMK channel modulation, retest confirmation. shares compounds with ROMK mod. ROMK thallium flux, fluorescence ratio; hits give low values. normalized thallium flux (F/F0 slope) at 10 µM. 3,000 tested, 54% active. AID 1917;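 active = Flux at 10 µM at least 3 SD below or above vehicle control mean in one or both replicates; inconclusive = no clear call, values can overlap the other calls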
# Starred values were filed as active, the others as inactive; u = inconclusive; x = not tested or not shown. Rows were chosen to be rich in hits. Some 3.3% of all compounds tested hit in one or more screens of this group.
SMILES,WT yeast gro inh,PERK inh,Arbovirus inh,ROMK mod,ROMK hit retest
O=C(O)CCN1C(=O)CC(N2C(=O)/C(=C/c3ccc(Cl)cc3)SC2=S)C1=O (stereo not drawn),-13,0,-2,-2*,0.044*
COc1ccc(S(=O)(=O)N2CCc3ccccc32)cc1C(=O)OCc1c(C)noc1C,19,-2,1,x,x
N#CC1=C(N)C2=CCCC[C@H]2[C@H](c2cccc(F)c2)C1(C#N)C#N,39,1,7,-2.5*,0.053*
C=CCn1c(C)cc(C(=O)Cn2c(C(C)O)nc3ccccc32)c1C (stereo not drawn),-30,0,10,0.015,x
CC(C)C(c1nnnn1Cc1ccco1)N1CCN(c2cccc(Cl)c2)CC1 (stereo not drawn),8,-1,-17,x,x
C=C(C)CC(c1ccccc1)N(C(C)=O)c1ccco1 (stereo not drawn),-2,1,5,0.022,x
CC(CC(=O)O)Nc1ccccc1O (stereo not drawn),-4,0,-5,0.029,0.08
O=C(CCl)c1ccc2c(c1)CCN2C(=O)C1CC1,14,0,-24,-2.8*,0.064*
Cc1ccc(CNS(=O)(=O)NCc2cccs2)cc1,-11,2,10,x,x
O=C(CSc1nnc(-c2ccc(S(=O)(=O)N3CCCC3)cc2)n1CC1CCCO1)NC1CC1 (stereo not drawn),-8,2,6,x,0.091
O=C1CCCC2=C1C(c1ccccc1)CC(=O)N2c1ccc(F)cc1F (stereo not drawn),4,0,18,0.89,x
CC1CCC(C(C)C)C(OC(=O)C[n+]2cc(-c3ccc(Cl)cc3)n3c2CCC3)C1 (stereo not drawn),x,0,x,-6.6*,0.047*
O=C(CCl)Nc1nc(-c2ccco2)c(-c2ccco2)s1,11,0,-5,-4.2*,0.053*
CCn1c(C(=O)N2CCC(C(=O)N3CCN(c4ccccn4)CC3)CC2)cc2sccc21,5,-1,2,x,0.075
COc1ccccc1NC(=S)NCCc1ccc(F)cc1,8,1,5,-0.12,x
c1ccc(-n2cnc3cc(NCc4ccco4)ccc32)cc1,17,0,-18,3.3*,u
C=CCC1(NC(C)c2ccccc2)CCCCC1 (stereo not drawn),9,1,2,-0.45,x
CCN1C(=O)/C(=C/C=C2/CCCN2C)OC1=S,-5,2,6,-4.9*,0.064*
CCOc1ccc(N(CC(=O)NN=C2CCCC2)S(C)(=O)=O)cc1,7,2,0,0.41,x
O=c1ccccn1CCOc1ccccc1Cl,-13,1,0,x,x
Cc1cc(C)n(CC(O)Cn2c3ccccc3c3ccccc32)c(=O)n1 (stereo not drawn),7,0,19,0.031,x
O=C(O)COc1ccc(/C=N/NC(=O)c2ccc(-c3csc(Nc4ccc(Cl)cc4)n3)cc2)cc1,x,1,x,x,x
Cc1ccc(S(=O)(=O)NC(=O)NCc2ccc3c(c2)OCO3)cc1,-1,1,3,1.5,0.074
Cc1ccc(C(=O)NNC(=S)Nc2cccc(Cl)c2Cl)cc1[N+](=O)[O-],8,0,5,4.3*,0.091
CCn1nc(C(=O)OCc2cccc(S(=O)(=O)N(C)C)c2)c2ccccc2c1=O,x,1,x,x,u
SMILES,WT yeast gro inh,PERK inh,Arbovirus inh,ROMK mod,ROMK hit retest
O=C(Nc1nc2c(s1)CN(Cc1ccccc1)CC2)C1CCC1,1,1,-4,-0.9,x
Cc1cccc(C2=N/C(=C\c3cccnc3)C(=O)O2)c1,14,1,1,x,x
Cc1ccccc1NS(=O)(=O)c1cc(S(C)(=O)=O)ccc1Cl,-15,1,6,0.027,0.081
N#CC1=C(N)NC(SCc2ccc(Br)cc2)=C(C#N)C12CCCCC2,67*,1,-35,-3.9*,0.077
CCn1c(=O)c([N+](=O)[O-])c(N2CCN(Cc3ccc4c(c3)OCO4)CC2)c2ccccc21,x,-2,x,x,0.064*
O=C1c2cccc3cccc(c23)C(=O)N1c1cccnc1,49,1,1,x,x
CCC(C)NCCC(=O)Nc1ccc(Cl)c(S(=O)(=O)Nc2ccc(Cl)cc2)c1 (stereo not drawn),10,-1,-26,-4.1*,0.064*
CC(C)c1ccc(OC(=O)NCCO)cc1,-1,1,4,-0.0042,x
CCN(Cc1ccccc1)c1ccc(/C=N/N=C(N)N)cc1,-24,0,-31,-2.8,x
CCc1ccc2[nH]c(=O)c(CN(Cc3ccccc3OC)C(=O)Nc3ccccc3OC)cc2c1,21,0,-11,0.96*,0.08
